# Results reported in the supplement of paper PMC12282887.
# Counter-ions that a name gives are not always drawn. ± gives the standard deviation of the averaged measurements.
# How the values were obtained:
# Assay in all cases: promoter activity interaction Z-score (Lux/OD deviation from empty-vector control); higher = stronger promoter induction by the compound
# [1] = test system: E. coli BW25113 acrABp lux reporter
# In short: (§1)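 E. coli BW25113 (wild type or marA, soxS or rob deletion) carrying low-copy luxCDABE promoter reporters grew in 40 µl LB Lennox in 384-well plates at 37°C. Each compound was tested at four 1:2 dilutions in biological duplicates. OD600 and luminescence were read every 30 min for 12 h. Areas were taken over 0–8 h (wild type) or 1–9 h (mutants), and wells below 10% of median growth area were removed. The score is the Z-transformed residual of growth-normalised luminescence fitted against the empty-vector control.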
# [2] = test system: E. coli BW25113 marRABp lux reporter
# In short: as §1
# [3] = test system: E. coli BW25113 micFp lux reporter
# In short: as §1
# [4] = test system: E. coli BW25113 ompFp lux reporter
# In short: as §1
# [5] = test system: E. coli BW25113 robp lux reporter
# In short: as §1
# [6] = test system: E. coli BW25113 soxSp lux reporter
# In short: as §1
# [7] = test system: E. coli BW25113 tolCp lux reporter
# In short: as §1
# [8] = 28.9 µg/ml, genetic background: wild type
# [9] = 28.9 µg/ml, genetic background: ΔmarA
# [10] = 28.9 µg/ml, genetic background: Δrob
# [11] = 28.9 µg/ml, genetic background: ΔsoxS
# [12] = 57.7 µg/ml, genetic background: wild type
# [13] = 57.7 µg/ml, genetic background: ΔmarA
# [14] = 57.7 µg/ml, genetic background: Δrob
# [15] = 57.7 µg/ml, genetic background: ΔsoxS
# [16] = 115.5 µg/ml, genetic background: wild type
# [17] = 115.5 µg/ml, genetic background: ΔmarA
# [18] = 115.5 µg/ml, genetic background: Δrob
# [19] = 115.5 µg/ml, genetic background: ΔsoxS
# [20] = 230.9 µg/ml, genetic background: wild type
# [21] = 230.9 µg/ml, genetic background: ΔmarA
# [22] = 230.9 µg/ml, genetic background: Δrob
# [23] = 230.9 µg/ml, genetic background: ΔsoxS
compound,measurement,setting,value
O=C(O)COCCN1CCN(C(c2ccccc2)c2ccc(Cl)cc2)CC1 (configuration not stated) [Cetirizine dihydrochloride],promoter activity interaction Z-score,[1]; [8],0.153 ± 0.22
same,promoter activity interaction Z-score,[1]; [9],-0.276 ± 0.91
same,promoter activity interaction Z-score,[1]; [10],0.0774 ± 0.078
same,promoter activity interaction Z-score,[1]; [11],0.344 ± 0.22
same,promoter activity interaction Z-score,[1]; [12],0.202 ± 0.41
same,promoter activity interaction Z-score,[1]; [13],-0.0899 ± 0.93
same,promoter activity interaction Z-score,[1]; [14],-0.297 ± 0.33
same,promoter activity interaction Z-score,[1]; [15],0.424 ± 0.48
same,promoter activity interaction Z-score,[1]; [16],-0.397 ± 0.14
same,promoter activity interaction Z-score,[1]; [17],-0.531 ± 0.29
same,promoter activity interaction Z-score,[1]; [18],-0.491 ± 0.057
same,promoter activity interaction Z-score,[1]; [19],-0.239 ± 0.68
same,promoter activity interaction Z-score,[1]; [20],-0.0515 ± 0.05
same,promoter activity interaction Z-score,[1]; [21],-0.913 ± 0.67
same,promoter activity interaction Z-score,[1]; [22],-0.435 ± 0.21
same,promoter activity interaction Z-score,[1]; [23],-0.388 ± 0.13
same,promoter activity interaction Z-score,[2]; [8],-0.0717 ± 0.029
same,promoter activity interaction Z-score,[2]; [9],0.0437 ± 0.062
same,promoter activity interaction Z-score,[2]; [10],0.000338 ± 0.29
same,promoter activity interaction Z-score,[2]; [11],-0.0906 ± 0.0024
same,promoter activity interaction Z-score,[2]; [12],0.151 ± 0.32
same,promoter activity interaction Z-score,[2]; [13],-0.0182 ± 0.02
same,promoter activity interaction Z-score,[2]; [14],-0.17 ± 0.18
same,promoter activity interaction Z-score,[2]; [15],-0.0648 ± 0.1
same,promoter activity interaction Z-score,[2]; [16],-0.301 ± 0.014
same,promoter activity interaction Z-score,[2]; [17],-0.0679 ± 0.12
same,promoter activity interaction Z-score,[2]; [18],-0.391 ± 0.15
same,promoter activity interaction Z-score,[2]; [19],-0.384 ± 0.18
same,promoter activity interaction Z-score,[2]; [20],-0.385 ± 0.034
same,promoter activity interaction Z-score,[2]; [21],-0.279 ± 0.0034
same,promoter activity interaction Z-score,[2]; [22],-0.565 ± 0.14
same,promoter activity interaction Z-score,[2]; [23],-0.389 ± 0.19
same,promoter activity interaction Z-score,[3]; [8],0.013 ± 0.03
same,promoter activity interaction Z-score,[3]; [9],-0.101 ± 0.1
same,promoter activity interaction Z-score,[3]; [10],0.0307 ± 0.16
same,promoter activity interaction Z-score,[3]; [11],-0.145 ± 0.42
same,promoter activity interaction Z-score,[3]; [12],0.36 ± 0.081
same,promoter activity interaction Z-score,[3]; [13],0.049 ± 0.28
same,promoter activity interaction Z-score,[3]; [14],-0.0293 ± 0.15
same,promoter activity interaction Z-score,[3]; [15],0.0699 ± 0.025
same,promoter activity interaction Z-score,[3]; [16],-0.327 ± 0.23
same,promoter activity interaction Z-score,[3]; [17],0.145 ± 0.13
same,promoter activity interaction Z-score,[3]; [18],0.0776 ± 0.1
same,promoter activity interaction Z-score,[3]; [19],0.0293 ± 0.34
same,promoter activity interaction Z-score,[3]; [20],-0.141 ± 0.27
same,promoter activity interaction Z-score,[3]; [21],-0.0442 ± 0.057
same,promoter activity interaction Z-score,[3]; [22],0.195 ± 0.18
same,promoter activity interaction Z-score,[3]; [23],0.145 ± 0.13
same,promoter activity interaction Z-score,[4]; [8],0.228 ± 0.026
same,promoter activity interaction Z-score,[4]; [9],0.523 ± 0.32
same,promoter activity interaction Z-score,[4]; [10],0.79 ± 0.32
same,promoter activity interaction Z-score,[4]; [11],0.079784 ± 6.4e-05
same,promoter activity interaction Z-score,[4]; [12],0.523 ± 0.44
same,promoter activity interaction Z-score,[4]; [13],0.651 ± 0.083
same,promoter activity interaction Z-score,[4]; [14],0.368 ± 0.14
same,promoter activity interaction Z-score,[4]; [15],-0.205 ± 0.16
same,promoter activity interaction Z-score,[4]; [16],-0.463 ± 0.064
same,promoter activity interaction Z-score,[4]; [17],-0.0368 ± 0.095
same,promoter activity interaction Z-score,[4]; [18],-0.449 ± 0.31
same,promoter activity interaction Z-score,[4]; [19],-0.656 ± 0.25
same,promoter activity interaction Z-score,[4]; [20],0.136 ± 0.46
same,promoter activity interaction Z-score,[4]; [21],0.203 ± 0.1
same,promoter activity interaction Z-score,[4]; [22],-0.688 ± 0.7
same,promoter activity interaction Z-score,[4]; [23],-0.667 ± 0.25
same,promoter activity interaction Z-score,[5]; [8],-0.0279 ± 0.081
same,promoter activity interaction Z-score,[5]; [9],0.621 ± 0.13
same,promoter activity interaction Z-score,[5]; [10],0.0745 ± 0.28
same,promoter activity interaction Z-score,[5]; [11],-0.318 ± 0.5
same,promoter activity interaction Z-score,[5]; [12],0.609 ± 0.057
same,promoter activity interaction Z-score,[5]; [13],0.466 ± 0.37
same,promoter activity interaction Z-score,[5]; [14],-0.327 ± 0.31
same,promoter activity interaction Z-score,[5]; [15],0.0119 ± 0.7
same,promoter activity interaction Z-score,[5]; [16],-0.592 ± 0.34
same,promoter activity interaction Z-score,[5]; [17],0.00802 ± 0.12
same,promoter activity interaction Z-score,[5]; [18],-0.339 ± 0.12
same,promoter activity interaction Z-score,[5]; [19],-0.844 ± 0.1
same,promoter activity interaction Z-score,[5]; [20],-0.359 ± 0.2
same,promoter activity interaction Z-score,[5]; [21],-0.425 ± 0.43
same,promoter activity interaction Z-score,[5]; [22],-1.18 ± 0.85
same,promoter activity interaction Z-score,[5]; [23],-0.876 ± 0.55
same,promoter activity interaction Z-score,[6]; [8],0.227 ± 0.035
same,promoter activity interaction Z-score,[6]; [9],0.219 ± 0.05
same,promoter activity interaction Z-score,[6]; [10],0.143 ± 0.03
same,promoter activity interaction Z-score,[6]; [11],0.36 ± 0.29
same,promoter activity interaction Z-score,[6]; [12],0.625 ± 0.26
same,promoter activity interaction Z-score,[6]; [13],0.233 ± 0.067
same,promoter activity interaction Z-score,[6]; [14],0.113 ± 0.061
same,promoter activity interaction Z-score,[6]; [15],0.411 ± 0.45
same,promoter activity interaction Z-score,[6]; [16],0.0448 ± 0.13
same,promoter activity interaction Z-score,[6]; [17],0.311 ± 0.1
same,promoter activity interaction Z-score,[6]; [18],0.108 ± 0.041
same,promoter activity interaction Z-score,[6]; [19],0.145 ± 0.43
same,promoter activity interaction Z-score,[6]; [20],0.0238 ± 0.4
same,promoter activity interaction Z-score,[6]; [21],0.289 ± 0.11
same,promoter activity interaction Z-score,[6]; [22],0.127 ± 0.06
same,promoter activity interaction Z-score,[6]; [23],-0.0281 ± 0.68
same,promoter activity interaction Z-score,[7]; [8],-0.028 ± 0.45
same,promoter activity interaction Z-score,[7]; [9],0.994 ± 0.066
same,promoter activity interaction Z-score,[7]; [10],0.083 ± 0.48
same,promoter activity interaction Z-score,[7]; [11],0.251 ± 1.2
same,promoter activity interaction Z-score,[7]; [12],1.49 ± 0.11
same,promoter activity interaction Z-score,[7]; [13],0.225 ± 0.61
same,promoter activity interaction Z-score,[7]; [14],0.369 ± 1.3
same,promoter activity interaction Z-score,[7]; [15],-0.607 ± 0.17
same,promoter activity interaction Z-score,[7]; [16],0.247 ± 0.057
same,promoter activity interaction Z-score,[7]; [17],-0.0757 ± 0.41
same,promoter activity interaction Z-score,[7]; [18],0.295 ± 0.29
same,promoter activity interaction Z-score,[7]; [19],-0.698 ± 0.023
same,promoter activity interaction Z-score,[7]; [20],0.059 ± 0.6
same,promoter activity interaction Z-score,[7]; [21],-0.764 ± 0.4
same,promoter activity interaction Z-score,[7]; [22],-0.176 ± 0.18
same,promoter activity interaction Z-score,[7]; [23],0.432 ± 0.65
